Measurements reported in publication PMC4552634, “A New Set of Chemical Starting Points with Plasmodium falciparum Transmission-Blocking Potential for Antimalarial Drug Discovery” (PLoS ONE, 2015).
In all, about 13,000 compounds went through this assay and about 3,200 (25%) showed an effect of 50% or more. This is one part of the list.

Tested on: P. falciparum stage V gametocytes
Set-up: BacTiter-Glo ATP luminescence viability of purified stage V gametocytes in 384-well plates, per cent inhibition versus DMSO
Settings: 48 h, 5 µM; inhibitor

How did the “% Inhibition” value turn out when `CC(C)c1ccc(NC(=O)c2ccc(C(=O)NC3CCN(Cc4ccccc4)CC3)cc2)cc1` [TCMDC-136752] was run?
Its value is -24.91%.

How did the “% Inhibition” value turn out when `O=C(Nc1ccc(OC2CCN(Cc3ccc(F)cc3)C2)c(Cl)c1)c1ccsc1` (stereo not drawn) [TCMDC-133756] was run?
The value was -6.821%.

With `c1ccc(-c2ccc3c(Nc4ccc5[nH]ccc5c4)ccnc3c2)nc1` [TCMDC-138200] as the molecule, how does the “% Inhibition” value read?
Its value is 22.33%.

With `O=C(NCCCCN1CCC(c2ccc3c(c2OCCCO)CCCC3)CC1)c1ccc(-c2ccc(C(F)(F)F)cc2)cc1` [TCMDC-138743] as the molecule, how does the “% Inhibition” value read?
Its value is 141.9%.

For `Cc1c(Cl)ccc2sc(N3CCN(C(=O)c4ccc([N+](=O)[O-])o4)CC3)nc12` [TCMDC-125453], which “% Inhibition” value is on record?
Its value is 88.71%.

Which “% Inhibition” value does the source give for `COc1cc(Cc2cnc(N)nc2N)cc(OC(C)C)c1OC` [TCMDC-137645] here?
The value was -10.21%.

`NCc1ccc(CNCc2cccc(-c3cccc(-c4nc5ccc(F)cc5[nH]4)c3)c2)cc1` [TCMDC-132816] was tested. Which “% Inhibition” value did it give?
Its value is 98.03%.

With `Cc1cc([N+](=O)[O-])ccc1NC(=O)Nc1cccc(C(F)(F)F)c1` [TCMDC-124561] as the molecule, how does the “% Inhibition” value read?
The value was -49.1%.

For `Cc1ccc(-c2cc(C(=O)Nc3ccc(S(=O)(=O)N4CCCCC4C)cc3)[nH]n2)c(O)c1` (stereo not drawn) [TCMDC-124908], which “% Inhibition” value is on record?
The value was -44.76%.

`FC(F)(F)c1cc(Nc2ccc(Oc3ccccc3)cc2)c2cc(-c3ccncc3)ccc2n1` [TCMDC-138549] was tested. Which “% Inhibition” value did it give?
The value was -36.95%.

How did the “% Inhibition” value turn out when `N#Cc1ccc(NC(=NCc2cccnc2)Nc2ccc(-c3ccccc3)cc2)c(O)c1` [TCMDC-140208] was run?
Its value is -10.63%.

`COc1ccc(-c2cnc3ccc(NCCCO)nn23)cc1OC` [TCMDC-136683] was tested. Which “% Inhibition” value did it give?
The value was 53.42%.

How did the “% Inhibition” value turn out when `O=C(NCCCCCN1CCC(c2c[nH]c3ccccc23)CC1)Nc1cccc(Cl)c1` [TCMDC-139167] was run?
Its value is 82.38%.

With `O=C(NCC1CCC(C(=O)NCc2cccc3ccccc23)CC1)c1ccc(O)c(-c2ccc(Cl)c(Cl)c2)c1` (stereo not drawn) [TCMDC-140895] as the molecule, how does the “% Inhibition” value read?
The value was -0.9635%.

With `Nc1nccc2ccc(-c3ccc(Oc4ccccc4)cc3)cc12` [TCMDC-133432] as the molecule, how does the “% Inhibition” value read?
Its value is 19.11%.

With `Cc1cc(C(=O)Nc2ccc3c(ccn3C3CCCN(Cc4ccc(C(F)(F)F)cc4F)CC3)c2)no1` (stereo not drawn) [TCMDC-135088] as the molecule, how does the “% Inhibition” value read?
The value was 41.42%.

`Brc1cc(Br)c2c(c1)C(NCCCNc1nc3ncccc3[nH]1)CCN2` (stereo not drawn) [TCMDC-140066] was tested. Which “% Inhibition” value did it give?
The value was -91.96%.

How did the “% Inhibition” value turn out when `CS(=O)(=O)c1ccc(CNCc2ccc(-c3cccc(-c4nc5ccccc5[nH]4)c3)cc2)cc1.O=C(O)C(F)(F)F` [TCMDC-132557] was run?
Its value is -11.29%.

Which “% Inhibition” value does the source give for `COc1cc2ccccc2cc1OCCCN1CCN(CC(c2ccc(F)cc2)N2CCN(C(C)C)CC2)CC1` (stereo not drawn) [TCMDC-135496] here?
Its value is 103.4%.

Which “% Inhibition” value does the source give for `Clc1ccc2c(NCCc3ccccn3)ccnc2c1` [TCMDC-123461] here?
The value was 8.42%.

With `c1ccc(-c2ccc(-c3csc(Nc4ccncc4)n3)cc2)cc1` [TCMDC-139026] as the molecule, how does the “% Inhibition” value read?
Its value is 62.72%.

With `C=CCOC(=O)N1CCC(CNCc2cccc(-c3ccc(-c4nc5cccc(C)c5[nH]4)s3)c2)C1.O=C(O)C(F)(F)F` (stereo not drawn) [TCMDC-133043] as the molecule, how does the “% Inhibition” value read?
The value was 63.05%.

How did the “% Inhibition” value turn out when `COC(=O)CNC(c1ccccc1)c1cc(Br)ccc1NC(=O)c1ccccc1Br` (stereo not drawn) [TCMDC-124194] was run?
The value was 56.77%.

Which “% Inhibition” value does the source give for `COc1ccc2c(ccc3c2ncc2c(=O)n(-c4ccccc4)[nH]c23)c1` [TCMDC-142015] here?
Its value is 8.903%.

Which “% Inhibition” value does the source give for `Cc1noc(C)c1-c1cccc(CNCc2cccc(-c3cccc(-c4nc5ccccc5[nH]4)c3)c2)c1.O=C(O)C(F)(F)F` [TCMDC-133065] here?
Its value is 2.097%.

How did the “% Inhibition” value turn out when `COc1ccc2nc3cc(Cl)ccc3c(Nc3ccc(C(=O)O)cc3)c2c1.Cl` [TCMDC-138029] was run?
The value was 43.24%.

How did the “% Inhibition” value turn out when `CC1(C)CCC(C)(C)c2c1ccc(C1CCN(CCCCNC(=O)c3ccc(-c4ccc(C#N)cc4)cc3)CC1)c2O` [TCMDC-135505] was run?
The value was 91.89%.

For `CC(C)(Oc1ccc(Cl)cc1)C(=O)NCCC1CCN(CCCCCNC(=O)/C=C/c2ccc(Cl)c(Cl)c2)CC1` [TCMDC-140004], which “% Inhibition” value is on record?
Its value is 87.45%.

How did the “% Inhibition” value turn out when `Cc1nc2nc(N)nc(N)c2c(C)c1Cc1ccc([N+](=O)[O-])cc1` [TCMDC-137636] was run?
Its value is 77.57%.

How did the “% Inhibition” value turn out when `O=C(COc1ccc(C(=O)c2ccccc2)cc1)Nc1nccs1` [TCMDC-124432] was run?
Its value is -13.79%.

For `CC(C)CCN1CCC(Oc2ccc(NC(=O)c3ccsc3)cc2Cl)CC1` [TCMDC-133973], which “% Inhibition” value is on record?
Its value is 36.47%.

With `Cc1cc(C)c(NC(=O)NC2CCN(CCCCCNC(=O)/C=C/c3ccc(Cl)c(Cl)c3)C2)c(C)c1` (stereo not drawn) [TCMDC-139529] as the molecule, how does the “% Inhibition” value read?
The value was 92.72%.

Which “% Inhibition” value does the source give for `CC(=O)Nc1ccc(OCCN(Cc2ccccc2C(F)(F)F)c2ccc(C#N)c(C(F)(F)F)c2)c(Cl)c1` [TCMDC-132790] here?
Its value is 76.06%.

How did the “% Inhibition” value turn out when `COc1cccc(CN2CCC3(CC2)CN(C(=O)Nc2ccc(Cl)c(Cl)c2)C3)c1` [TCMDC-136484] was run?
Its value is -4.115%.

How did the “% Inhibition” value turn out when `CC(C)NCc1cccc(-c2cccc(NC(=O)c3ccc(C#N)cc3)c2)c1` [TCMDC-132656] was run?
The value was 89.01%.

With `COc1ccc2nc(-c3ccccc3)cc(NN=Cc3ccncc3)c2c1` [TCMDC-142041] as the molecule, how does the “% Inhibition” value read?
Its value is -9.454%.

`CC(C)CN1C(=O)c2ccc(C(=O)Nc3nccs3)cc2C1=O` [TCMDC-125773] was tested. Which “% Inhibition” value did it give?
Its value is -2.752%.

`Cc1ccc(C(CC(=O)Nc2nccs2)c2ccc(OC(C)C)cc2)cc1` (stereo not drawn) [TCMDC-124467] was tested. Which “% Inhibition” value did it give?
The value was 72.01%.

For `COc1ccc(OC)c(NC(=O)c2c(-c3c(F)cccc3Cl)noc2C)c1` [TCMDC-123664], which “% Inhibition” value is on record?
The value was 2.719%.

`O=S1(=O)NCc2ccc(Nc3nccc(Nc4ccc5c(cnn5Cc5ccccc5)c4)n3)cc21` [TCMDC-138840] was tested. Which “% Inhibition” value did it give?
Its value is -68.79%.

`CCC(C)NC(=O)CN1CN(c2ccccc2)C2(CCN(C(=O)c3ccc4ccccc4c3)CC2)C1=O` (stereo not drawn) [TCMDC-125174] was tested. Which “% Inhibition” value did it give?
The value was -36.87%.

With `COc1cc(C(C)C)ccc1N1CCN(CCCCNC(=O)c2ccc(NC(=O)c3ccc(Cl)cc3)cc2)CC1` [TCMDC-138518] as the molecule, how does the “% Inhibition” value read?
The value was -18.1%.

Which “% Inhibition” value does the source give for `CCCC(C)n1ccc2c3c(N)nc(N)nc3ccc21` (stereo not drawn) [TCMDC-137964] here?
The value was -7.389%.

With `Cc1cccc(-c2ccc3c(c2)CC(NCc2cccc(-n4ccnc4)c2)C3)c1` (stereo not drawn) [TCMDC-134831] as the molecule, how does the “% Inhibition” value read?
The value was 2.381%.

Which “% Inhibition” value does the source give for `Nc1ccc(-c2ccc(NC(=O)Nc3cc(C(F)(F)F)ccc3F)cc2)cn1` [TCMDC-133410] here?
The value was 11.7%.

Which “% Inhibition” value does the source give for `CC1(C)N=C(N)N=C(N)N1OCCSc1ccc(Cl)c(Cl)c1` [TCMDC-131704] here?
Its value is 5.969%.

For `CC(C)N1CCN(c2ccc(OCCCCN3CCN(c4cccc(Cl)c4Cl)CC3)c(C(F)(F)F)c2)CC1` [TCMDC-136646], which “% Inhibition” value is on record?
Its value is -6.976%.

How did the “% Inhibition” value turn out when `CN(C)C(=O)CCCn1c(CNCCCNc2cc(=O)c3ccccc3[nH]2)cc2c(Cl)cc(Cl)cc21` [TCMDC-140466] was run?
The value was -27.37%.

Which “% Inhibition” value does the source give for `CC[C@H]1CN2CC[C@H]1C[C@@H]2[C@H](O)c1ccnc2ccc(O)cc12` [TCMDC-132025] here?
The value was 31.63%.

`COCCOc1ccc(Nc2nccc(-c3c(-c4cccc(NC(=O)c5c(F)cccc5F)c4)nn4ccccc34)n2)cc1Cl` [TCMDC-135955] was tested. Which “% Inhibition” value did it give?
The value was -12.66%.

How did the “% Inhibition” value turn out when `COc1cc2ncnc(Nc3ccc(OCc4ccccc4)c(I)c3)c2cc1OC` [TCMDC-131944] was run?
The value was -25.01%.

How did the “% Inhibition” value turn out when `CCCCCCn1c(Sc2ccc(C#N)c([N+](=O)[O-])c2)nnc1-c1ccc(Cl)cc1` [TCMDC-135599] was run?
Its value is 28.19%.

`CN(c1cc(NC(=O)c2ccc(F)cc2)ccn1)C1CCN(Cc2cccc(F)c2)CC1` [TCMDC-135019] was tested. Which “% Inhibition” value did it give?
The value was 38.57%.

`CCCC[C@@H](C(=O)NCCc1ccc(Cl)cc1)N1C(=O)CCC1C(=O)Nc1ccc(Cl)c(Cl)c1` (stereo partly drawn) [TCMDC-141410] was tested. Which “% Inhibition” value did it give?
Its value is 67.56%.

Which “% Inhibition” value does the source give for `O=C(Nc1ccc(C(F)(F)F)cc1)c1ccc(NCCCN2CCCCCC2)c([N+](=O)[O-])c1` [TCMDC-125681] here?
The value was 11.61%.

`c1ccc(COc2ccc(Nc3ncnc4ccc(-c5ccc(CN6CCSCC6)o5)cc34)cc2)cc1` [TCMDC-138242] was tested. Which “% Inhibition” value did it give?
Its value is 13.7%.

With `CCCCN(CCCC)CCCCNc1c2ccc(Cl)cc2nc2ccc(OC)cc12` [TCMDC-137460] as the molecule, how does the “% Inhibition” value read?
The value was 99.56%.

With `CCOc1ccc(C(C)NC(=O)Cc2ccccc2F)cc1OCC` (stereo not drawn) [TCMDC-123564] as the molecule, how does the “% Inhibition” value read?
Its value is 31.28%.

For `O=C(NCC1CCC(CNCCCc2ccccc2)CC1)c1cc(Cl)cc(Cl)c1` (stereo not drawn) [TCMDC-140679], which “% Inhibition” value is on record?
Its value is -14.35%.

How did the “% Inhibition” value turn out when `Cc1noc(C)c1-c1cccc(CNCc2cccc(-c3cccc(-c4nc5cccc(C)c5[nH]4)c3)c2)c1.O=C(O)C(F)(F)F` [TCMDC-133050] was run?
The value was -47.47%.

With `O=[N+]([O-])c1cc(C(c2ccc(O)c([N+](=O)[O-])c2)C(Cl)(Cl)Cl)ccc1O` [TCMDC-124158] as the molecule, how does the “% Inhibition” value read?
The value was 25.13%.

`Oc1ccc(CCNCCCCCCNCCc2ccc(Cl)c3ccccc23)cc1O` [TCMDC-131271] was tested. Which “% Inhibition” value did it give?
Its value is 123.4%.

Which “% Inhibition” value does the source give for `NS(=O)(=O)c1ccc(CNc2ccc3ncc(-c4ccc(OC(F)(F)F)cc4)n3n2)cc1` [TCMDC-136685] here?
The value was 61.81%.

Which “% Inhibition” value does the source give for `COC(=O)c1cc(C(O)CNC(C)CCc2cccc(F)c2)ccc1O` (stereo not drawn) [TCMDC-131242] here?
Its value is 17.15%.

`CC(C)CC(=O)N1CCNC[C@@H]1C(=O)NCCSCc1c(F)cccc1Cl` [TCMDC-141243] was tested. Which “% Inhibition” value did it give?
Its value is -23.04%.

For `Cc1cccc2[nH]c(-c3ccc(-c4ccc(CNCC(C)C)cc4)cc3)nc12` [TCMDC-132803], which “% Inhibition” value is on record?
The value was 16.22%.

How did the “% Inhibition” value turn out when `O=C(c1ccc(-c2cccc(-c3nc4cc(C(F)(F)F)ccc4[nH]3)c2)cc1)N1CCCCC1CN1CCC(O)C1` (stereo not drawn) [TCMDC-132348] was run?
The value was -20.7%.

`COc1cc2nc(N3CCC(CCCC4CCNCC4)CC3)nc(NCc3ccccn3)c2cc1OC` [TCMDC-138494] was tested. Which “% Inhibition” value did it give?
Its value is 104%.

Which “% Inhibition” value does the source give for `CC(C)c1sc(-c2ccc(C(C)(C)C)cc2)nc1C(=O)NCCCN1CCCC1=O` [TCMDC-133691] here?
Its value is 25.46%.
